The target of assay [1] is Cellular tumor antigen p53 (Homo sapiens) (UniProt P04637). Kind of assay: Primary qHTS for small molecule compounds that upregulate eGFP-tagged delta133p53alpha (in N-terminal) cells. (AID 2060322).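 For activation: series mostly up to about 56 µM; 0% = DMSO vehicle and 100% = reference activator.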 Note: nearly all actives have a fitted effect of over 75% in size. Note: potency is the fitted concentration of half-maximal effect. Particulars: NCI-H358 eGFP-delta133p53alpha fluorescence, 24 h; activation: stronger effect = higher value. The method, boiled down: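 NCI-H358 cells pre-induced 24 h with 10 ng/ml doxycycline to express N-terminal eGFP-delta133p53alpha, then dosed 24 h at 37C without doxycycline; fixed, Hoechst-stained, GFP intensity by laser scanning cytometry, normalized to DMSO (0%) and 57.5 uM 5-azacytidine (100%).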
Cellular tumor antigen p53 (Homo sapiens), sequence (P04637 whole entry, looked up): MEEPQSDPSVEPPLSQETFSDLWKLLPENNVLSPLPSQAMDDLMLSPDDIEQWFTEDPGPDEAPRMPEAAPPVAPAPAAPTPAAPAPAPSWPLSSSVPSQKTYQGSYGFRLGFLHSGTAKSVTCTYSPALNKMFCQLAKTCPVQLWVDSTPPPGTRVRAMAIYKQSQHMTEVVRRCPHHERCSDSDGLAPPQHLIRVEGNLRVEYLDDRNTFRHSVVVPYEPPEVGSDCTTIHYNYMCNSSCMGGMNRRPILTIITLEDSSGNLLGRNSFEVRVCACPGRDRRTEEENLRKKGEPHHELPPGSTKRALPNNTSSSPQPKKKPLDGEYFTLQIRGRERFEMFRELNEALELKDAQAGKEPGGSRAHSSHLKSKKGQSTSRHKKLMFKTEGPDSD

Assay [2] shares this target. Kind of assay: Primary qHTS for small molecule compounds that upregulate eGFP-tagged delta133p53alpha (in C-terminal) cells. (AID 2060324). Note: potency is the fitted concentration of half-maximal effect. The method in brief: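 In this qHTS, GFP-tagged delta133p53alpha levels are measured in fixed NCI-H358 cells after 24 h compound exposure at 37 °C. The cells are pre-induced with 100 ng/ml doxycycline, and signal is normalized to DMSO-treated wells as 0%.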

Assay [3] deals with Aldehyde dehydrogenase, mitochondrial (Homo sapiens) (UniProt P05091). Kind of assay: qHTS for Inhibitors of the Aldehyde Dehydrogenase Family (ALDH2) Validation screens (AID 2061302; active = well fitted inhibition curve with a large enough effect; title and protocol of this record describe different tests; note: potency is the fitted concentration of half-maximal effect). (Quantitative high-throughput screening tests each substance at several concentrations.)
Assay [4] deals with Retinaldehyde dehydrogenase 3 (Homo sapiens) (UniProt P47895). Kind of assay: qHTS for Inhibitors of the Aldehyde Dehydrogenase Family (ALDH1A3) Validation screen (AID 2061312). Note: % is set by controls: 0 for no effect and ±100 for the full control effect; nearly all actives have a fitted effect of over 45% in size.

The record followed here is PubChem BioAssay (NCATS).

Structures are written as SMILES. Where “and” joins values, the source holds several entries; their conditions need not be identical. Identical values can stand only once. Inconclusive results are not listed. A number with no mark means an inactive call. Calls of active or inactive are those of the source. Unless noted, calls come from the whole dose curve; as a rule, active = well fitted curve in the direction sought with a large enough effect; inconclusive = small, poorly fitted or top-dose-only effect, or another doubt; inactive = no such curve, though single readings can be large; an effect the other way counts as inactive or inconclusive.

Consider `CCCCCCCCc1ccc(-c2ccc(C(=O)O)cc2)cc1`, for which the activation in assay [1] was -87.3%. The Potency result in assay [2], in assay [3] and in assay [4] was “inactive” throughout.
Consider `O=[N+]([O-])c1cccc2c(Br)[nH]nc12`, for which the activation in assay [1] is -55.3%. The Potency entry in assay [2], in assay [3] and in assay [4] was “inactive” in each case.
Regarding `C=CC(C)=C[C@@]1(C)SC(=O)C(C)=C1O`, the activation in assay [1] is 0.958%. Besides, the Potency result in assay [2], in assay [3] and in assay [4] was “inactive” each time.
Take `C=CCc1ccccc1OCC(O)CNC(C)C` (stereo not drawn): in assay [1], the activation is 2.82% and -28%. Besides, the Potency result in assay [2], in assay [3] and in assay [4] was “inactive” in each case.
For `Cc1ccc(S(=O)(=O)/C=C/C#N)cc1`, the Potency in assay [1] was 30.1 µM (active); in assay [2] it was 30.1 µM (active); in assay [3], 0.398 µM (active). In addition, in assay [4], the Potency entry was “inactive”.
With `N=c1nc(N2CCCCC2)cc(N)n1O`, the activation in assay [1] was -6.36% and -9.21% and -2.97%. Further, the Potency result in assay [2], in assay [3] and in assay [4] was “inactive” throughout.
As for `CCN(CC)CCOCCOC(=O)C1(c2ccccc2)CCCC1`, the activation in assay [1] is -17.5% and -6.79%. Moreover, the Potency entry in assay [2], in assay [3] and in assay [4] was “inactive” each time.
In the case of `Cc1cc(NC(=O)Nc2ccc3c(ccn3C)c2)sn1`, the activation in assay [1] is 51%. In addition, the Potency entry in assay [2], in assay [3] and in assay [4] was “inactive” each time.
For the compound `Nc1nc(Nc2ccccc2)nc2c1ncn2[C@@H]1O[C@H](CO)[C@@H](O)[C@H]1O`, the activation in assay [1] was 8.56%. For the same compound, the Potency result in assay [2], in assay [3] and in assay [4] was “inactive” each time.
Consider `O=S(=O)(c1cccc2c(Cl)cccc12)N1CCCNCC1`, for which, in assay [1], the activation is -18.2%. Further, the Potency entry in assay [2], in assay [3] and in assay [4] was “inactive” each time.
As for `Fc1ccc(C(OCCCc2cnc[nH]2)c2ccc(F)cc2)cc1`, the activation in assay [1] is -45.7%. Also, the Potency result in assay [2], in assay [3] and in assay [4] was “inactive” each time.
On to `CN(CC[C@@H](Oc1ccc(C(F)(F)F)cc1)c1ccccc1)CC(=O)O`, for which, in assay [1], the activation was 2.22%. In addition, the Potency result in assay [2], in assay [3] and in assay [4] was “inactive” each time.
In the case of `COc1ccccc1N1CCN(CCCCNC(=O)c2ccc3ccccc3c2)CC1`, in assay [1], the activation was -23%. Moreover, the Potency entry in assay [2], in assay [3] and in assay [4] was “inactive” throughout.
On to `CC#CCOC(=O)c1c(C)nc2sc3c(c2c1N)CCC(O)C3` (stereo not drawn), for which the activation in assay [1] was -13.8%. For the same compound, the Potency entry in assay [2], in assay [3] and in assay [4] was “inactive” in each case.
Consider `CCCCCCCCCCC/C=C\C(C)(C)/C=C\CCCC(=O)O`, for which the activation in assay [1] was -22.9%. The Potency entry in assay [2], in assay [3] and in assay [4] was “inactive” each time.
Take `CCCCCCCCCCC(C)(C)C(=O)Nc1c(OC)cc(OC)cc1OC`: the activation in assay [1] was -40.6%. In addition, the Potency result in assay [2], in assay [3] and in assay [4] was “inactive” each time.
For `Cc1nc2sccn2c(=O)c1CCN1CCC(=C(c2ccc(F)cc2)c2ccc(F)cc2)CC1`, in assay [1], the activation was -20.9% and -40.8%. The Potency result in assay [2], in assay [3] and in assay [4] was “inactive” each time.
For `CO/N=C(\C(=O)N[C@@H]1C(=O)N2C(C(=O)O)=C(COC(C)=O)CS[C@H]12)c1csc(N)n1`, in assay [1], the activation is 2.44%. Also, the Potency entry in assay [2], in assay [3] and in assay [4] was “inactive” throughout.
`Nc1c2c(nc3ccccc13)CCCC2O` (stereo not drawn): the activation in assay [1] is 7.34% and -16.8%. For the same compound, the Potency result in assay [2], in assay [3] and in assay [4] was “inactive” each time.
In the case of `CCN(CC)CC(=O)Nc1c(C)cccc1C`, in assay [1], the activation is -3.35% and -7.58%. Also, the Potency result in assay [2], in assay [3] and in assay [4] was “inactive” in each case.
Regarding `NC(=O)CNCCC(c1ccccc1)c1ccccc1`, the activation in assay [1] is -18.2%. The Potency result in assay [2], in assay [3] and in assay [4] was “inactive” throughout.
Consider `CC1CCN(CC[C@H]2CCCN2S(=O)(=O)c2cccc(O)c2)CC1`, for which the activation in assay [1] is -4.01%. The Potency result in assay [2], in assay [3] and in assay [4] was “inactive” in each case.
Regarding `c1ccc(-c2ccccn2)nc1`, the activation in assay [1] is -21.2%. Further, the Potency result in assay [2], in assay [3] and in assay [4] was “inactive” each time.
Take `NOCC(=O)O`: the activation in assay [1] was -16.6%. Moreover, the Potency result in assay [2], in assay [3] and in assay [4] was “inactive” throughout.
For `CCC1C(=O)OCC1Cc1cncn1C` (stereo not drawn), the activation in assay [1] was -0.565% and -54.1% and -41.4%. Besides, the Potency entry in assay [2], in assay [3] and in assay [4] was “inactive” in each case.
Turning to `COC(=O)[C@@H](N)Cc1ccc(O)c(O)c1`, the activation in assay [1] was 2.51% and -29.9%. The Potency entry in assay [2], in assay [3] and in assay [4] was “inactive” throughout.
With `CN1CCN(C2Cc3ccccc3Sc3ccc(Cl)cc32)CC1` (stereo not drawn), the activation in assay [1] was -14.1%. Besides, the Potency entry in assay [2], in assay [3] and in assay [4] was “inactive” in each case.
